Most compounds without a hit are left out; they make up all but 7.1% or so of the library.
M1 agonist – activates the M1 muscarinic receptor | 64,000 tested, 3% active | CHO-M1 cells, Fluo-4 calcium fluorescence, agonist mode; stronger effect = higher value | B-score at 10 µM;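 active means fluorescence rise, raw or as B-score row- and column-corrected plate score, outside the 99.7% band of its plate's samples, either direction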
Cav3 T inh – human Cav3.2 channel inhibition, primary screen; 100,000 tested, 4% active; O95180; B-score at 10 µM; Cav3.2-expressing cells, Fluo-4 calcium fluorescence FDSS; stronger effect = lower value;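 active means single-dose well whose peak fluorescence ratio is a statistical outlier from its plate by either plate-standardised score or position-corrected B-score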
M1 antagonist – blocks the rat M1 muscarinic receptor response to acetylcholine | CHO-M1 cells, Fluo-4 calcium, ACh EC80 antagonist mode; stronger effect = lower value | AID 628 | P08482 | B-score at 10 µM | 64,000 tested, 3.4% active;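 active means calcium fluorescence response, raw or row-and-column corrected B-score, differing from the plate sample mean either way at a set confidence level, mostly lower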
Target sequence (P08482 whole entry, looked up): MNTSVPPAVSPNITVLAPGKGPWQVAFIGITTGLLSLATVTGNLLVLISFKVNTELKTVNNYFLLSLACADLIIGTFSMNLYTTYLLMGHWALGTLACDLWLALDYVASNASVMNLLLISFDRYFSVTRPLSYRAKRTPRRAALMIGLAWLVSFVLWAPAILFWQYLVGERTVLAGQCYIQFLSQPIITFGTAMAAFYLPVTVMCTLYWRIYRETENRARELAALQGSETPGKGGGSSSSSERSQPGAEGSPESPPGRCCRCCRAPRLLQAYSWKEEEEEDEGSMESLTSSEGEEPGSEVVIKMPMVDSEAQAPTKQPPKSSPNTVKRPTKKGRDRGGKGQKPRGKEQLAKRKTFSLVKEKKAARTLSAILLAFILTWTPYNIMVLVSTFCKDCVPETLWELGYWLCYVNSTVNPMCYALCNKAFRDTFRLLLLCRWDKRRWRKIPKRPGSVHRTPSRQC
PTK2B oligo ant – Pyk2 (human) oligomerization antagonism; z-score (the deposit names both 25 µM and 10 µM); Q293 cells, Pyk2 FERM NanoBiT luminescence; stronger effect = lower value; AID 1347419; 99,000 tested, 0.83% active; Q14289;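 active means Z-score of -3 or lower, scaled per plate to the spread of control and sample wells; inactive means z-score above -3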;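 further: negative z-score means lost luminescence so less FERM oligomerization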
* = called active by the depositor; . = no result given.

SMILES | M1 agonist | Cav3 T inh | M1 antagonist | PTK2B oligo ant
CCCNC(=O)c1ccc2c(=O)n3c(-c4ccc(C)cc4)csc3nc2c1 | . | 0.21 | . | .
CCn1ncc(CNC(=O)C2(C)CC2(Cl)Cl)c1C (centres undefined) | . | . | . | 0.52
COc1ccc(N2C(=O)CCC2(C#N)c2ccc(Br)cc2)cc1 (centres undefined) | . | -1.2 | . | -0.89
Cc1ccc(C)c(S(=O)(=O)NCc2ccc(C(=O)N3CCC(Cc4ccccc4)CC3)cc2)c1 | . | -3.9* | . | -1.1
COC(=O)c1sc(N2C(=O)C(O)=C(C(=O)c3ccc(C)o3)C2c2ccc(F)cc2)nc1C (centres undefined) | -0.42 | -4.9* | 0.053 | -1.2
O=C(CCc1ccc(S(=O)(=O)NC2CCCCC2)cc1)N(Cc1ccccc1)Cc1ccccc1 | . | -5.8* | . | -0.1
COC(=O)Nc1ccc(S(=O)(=O)N2CCCc3ccccc32)cc1 | 0.48 | -6.1* | -0.36 | -1.9
CCc1ccc(OCc2nc(-c3ccccn3)no2)c(Br)c1 | 0.6 | -4.6* | 0 | -1.6
CCc1sc(N(C(=O)Cc2ccccc2)c2ccccc2)nc1-c1ccccc1 | . | 0.0067 | . | -0.75
O=S(=O)(NC1CC1)c1ccc(S(=O)(=O)N(Cc2ccccn2)C2CCCC2)cc1 | . | -0.96 | . | -0.92
NC(=O)NCc1ccc(Cl)cc1 | . | 1.1 | . | 0.85
Cc1csc(NC(=O)C(Cc2ccccc2)n2cccc2)n1 (centres undefined) | 0.37 | -4.9* | -1.2 | .
CCOC(=O)c1c(N2C(=O)C=CC2=O)sc(C)c1C | . | 0.012 | . | 0.07
O=c1c(-c2nnc(SCc3ccc(Cl)cc3)o2)cccn1Cc1ccccc1 | . | -2 | . | -0.86
Cc1ccc(C)c(-n2c(C)cc(/C=N/NC(=O)c3c(C)nc4cc(C)ccn34)c2C)c1 | . | -3.1 | . | 0.22
CCN(CC)S(=O)(=O)c1cc(NC(=O)COC(=O)CCc2nc3ccccc3s2)ccc1C | . | -4.8* | . | 0.96
C=CCc1ccc(OCC(O)CN2CCC(Cc3ccccc3)CC2)c(OC)c1 (centres undefined) | . | -4* | . | 0.49
COc1ccc2nc(NC(=O)C3CCN(S(=O)(=O)c4cccc5nsnc45)CC3)sc2c1 | 0.58 | -0.39 | -0.25 | -3.4*
COc1ccc(N2CCN(c3nc(NCCc4ccc(OC)c(OC)c4)nc(OC)n3)CC2)cc1 | 0.022 | -2 | 0.27 | -3.1*
COc1cc(OC)c(C2CC(=O)N3CN(C)CSC3=C2C#N)cc1OC (centres undefined) | -0.56 | 0.54 | 0.66* | .
Cc1sc2nc(-c3cccs3)nc(N3CCCN(C)CC3)c2c1C | -0.0084 | . | -2.2* | .
CCCCc1ccc(NS(=O)(=O)c2cccs2)cc1 | . | -5* | . | -1.8
Cc1ccc(C)c2c1[nH]c1ccc([N+](=O)[O-])cc12 | . | -0.48 | . | -0.67
Cc1onc(-c2c(F)cccc2Cl)c1C(=O)Nc1nc2c(s1)CCCC2 | -0.27 | -0.32 | 0.014 | -3.6*
O=C(Nc1nc(-c2ccccc2)c(-c2ccccc2)o1)c1ccc(F)cc1 | . | -5.8* | . | 1.1
SMILES | M1 agonist | Cav3 T inh | M1 antagonist | PTK2B oligo ant
COc1ccc(N2CCN(c3nc4ccccc4nc3NS(=O)(=O)c3ccccc3)CC2)cc1 | . | -4.2* | . | -0.05
Clc1ccc(C(c2nnnn2C2CCCCC2)N(Cc2cccnc2)Cc2ccco2)cc1 (centres undefined) | . | -3.9* | . | -0.52
Cc1ccc(C(=O)NCC2(c3ccccc3)CCCC2)cc1 | . | -3.9* | . | 0.56
CCOC(=O)c1c(NC(=O)c2cc(C3CC3)on2)sc2c1CCCC2 | -0.036 | . | 0.74 | .
Cc1ccccc1OCCCn1c(=O)sc2ccccc21 | . | -1.3 | . | -0.24
Oc1ccc(-c2[nH]nc(-c3ccccc3)c2-c2nc3ccccc3[nH]2)cc1 | . | -5.5* | . | -0.17
Cc1ccccc1CN1[C@@H](C(C)C)COCCS1(=O)=O | . | 0.41 | . | .
CCCN(CCC)S(=O)(=O)c1ccc(NS(=O)(=O)c2ccc(F)cc2)cc1 | . | -3.9* | . | -1.6
Oc1ccccc1C1=Nc2ncnn2C(c2ccc(F)cc2)C1 (centres undefined) | 0.082 | 1.3 | -0.17 | -0.72
CCCCN(CC(=O)Nc1c(C)cccc1CC)C(=O)SCC | . | -3.8* | . | 0.54
COc1cccc(NC(=O)COC(=O)c2cccnc2)c1 | -0.4 | -0.023 | 0.53 | 0.6
C=C(C)C1CC=C(C)/C(=N/NC(=O)CNc2ccc(OCC)cc2)C1 (centres undefined) | . | -1.3 | . | -0.14
Cc1nn(-c2nc3ccccc3[nH]2)c(N)c1-c1ccccc1 | 0.52 | -2.5 | 0.042 | -2.2
COc1cccc(N2CC(C(=O)Nc3ccc(C(=O)OC(C)C)cc3)CC2=O)c1 (centres undefined) | . | -4.6* | . | -0.64
CCOc1ccc(C2=Nn3c(nnc3-c3ccccc3OC)SC2)cc1 | -0.66 | -5.3* | -0.36 | -2.1
O=S(=O)(c1ccc2c(c1)OCCO2)N1CCC(c2nc3ccc(Cl)cc3[nH]2)CC1 | 4.4 | -2.4 | 0.039 | -3.4*
N[C@H]1CONC1=O | . | 0.04 | . | .
Cc1ccc(F)cc1NC(=O)C12CC3CC(C1)CC(n1cnc([N+](=O)[O-])n1)(C3)C2 | . | 1 | . | 1.2
c1csc(C(c2nnnn2C2CCCCC2)N2CCN(c3nc4ccccc4s3)CC2)c1 (centres undefined) | . | -3.8* | . | -1.1
CN(Cc1ccc(-n2cccn2)cc1)C(=O)c1cnn2c1NC(c1ccco1)CC2C(F)(F)F (centres undefined) | 1.3 | -7.6* | -0.87 | -0.26
O=C(NCCO)C(F)(F)C(F)(F)C(F)(F)OC(F)(C(=O)NCCO)C(F)(F)F (centres undefined) | . | 2.3 | . | 0.75
c1csc(C(c2nnnn2C2CCCC2)N2CCCC3(CCCCC3)C2)c1 (centres undefined) | . | -5.7* | . | 0.55
CC(NC(=S)NCCc1ccccc1)C(c1cccs1)N1CCN(Cc2ccccc2)CC1 (centres undefined) | . | -4.6* | . | .
CC(C)C[C@H](NC(=O)OC(C)(C)C)c1nnc(SCc2ccccc2)o1 | . | -4.8* | . | -0.88
CCCN1C2CCCC1CC(NC(=O)Nc1ccc(C(C)C)cc1)C2 (centres undefined) | . | -4.9* | . | 2.1
SMILES | M1 agonist | Cav3 T inh | M1 antagonist | PTK2B oligo ant
Cn1cccc1Cc1nnc(SCC(=O)N2CCCC2)n1CCc1ccccc1 | 0.23 | 0.87 | -0.021 | .
CCCCOC1(c2ccccc2)NC(=S)NN=C1c1ccccc1 (centres undefined) | . | -2.7 | . | .
CCn1cc(C(=O)OCC(=O)Nc2ccc(S(=O)(=O)N3CCCC3)cc2)c(=O)c2ccc(C)nc21 | 0.59 | 0.26 | -0.042 | -0.61
O=C(CN1CCC(n2nnc3ccccc32)CC1)Nc1ccc2c(c1)CCC2 | 0.7 | -2.4 | -0.82 | -0.05
COc1ccccc1NS(=O)(=O)c1cccc(C(=O)OCC(=O)Nc2cc(C)on2)c1 | . | -4.8* | . | -0.65
CCN(CC)S(=O)(=O)c1ccc(NS(=O)(=O)c2ccc(C)c(C)c2)cc1 | . | -4.3* | . | -1.9
COc1ccc(CCNC(=O)NC23CC4CC(CC(C4)C2)C3)cc1 | . | 0.58 | . | -0.14
CC(C)c1ccc(N=c2c([N+](=O)[O-])nn(-c3ccc4c(c3)OCCO4)n2O)cc1 | . | -1.3 | . | -4*
COc1cccc(-c2cc(C(=O)Nc3c(C)nn(Cc4ccccc4C)c3C)no2)c1 | -0.71 | -3.9* | -0.48 | 2
